# Source: PubChem BioAssay AID1259370 (Center for Chemical Genomics, University of Michigan, 2018)
# The whole screen tested about 94,000 compounds, of which about 680 (0.72%) were called active. This excerpt belongs to a sample that is enriched for actives. A number with no mark means an inactive call. Rule as the data show it: active = z-score above about 3.2; inactive = the rest.
# Biological target: M-phase inducer phosphatase 2 (Homo sapiens) + Cyclin-dependent kinase 2 (Homo sapiens) + Cyclin-A2 (Homo sapiens) (UniProt P30305+P24941+P20248)
# Assay: primary biochemical HTRF screen for inhibition of M-phase inducer phosphatase 2 binding to cyclin-dependent kinase 2/cyclin A (AID 1259370)
# Conditions: HTRF CDC25B-CDK2/CyclinA binding, anti-His/anti-Flag; hits give high values
row,Compound,z-score
1,CCCCN(CC)C(=O)c1nn(C)c2c1COc1ccccc1-2,-1.21
2,COc1ccc(COC(=O)C2=C(C)NC3=C(C(=O)CCC3)C2c2ccc(Br)cc2)cc1 (stereo not given),-0.5
3,O=C(/C=C/c1ccc(Cl)cc1)Nc1ccc(-c2nc3ccccc3o2)c(O)c1,-2.66
4,O=C(CN1CCN(c2ccccn2)CC1)c1ccc2c(c1)CCN2,-2.4
5,C=CCOc1cccc(C2c3c(oc4ccc(Cl)cc4c3=O)C(=O)N2CCCN2CCOCC2)c1 (stereo not given),-1.86
6,Cc1ccc(NS(=O)(=O)C2CCS(=O)(=O)C2)cc1Cl (stereo not given),-1.16
7,Cc1nc2cc(NCc3ccccn3)ccc2n1C,14.6 (active)
8,COc1ccc(-c2csc(-c3cc4c([nH]c3=O)CC(c3ccco3)CC4=O)n2)cc1F (stereo not given),12.9 (active)
9,CC(C)C(=O)Nc1sc2c(c1C(=O)O)CCCC2,-2.62
10,ONC(=Nc1ccc2c(c1)OCO2)C(=Nc1ccc2c(c1)OCO2)NO,20.3 (active)
11,CCN1CCCC1CNC(=O)c1sc2nc(C)cc(C)c2c1-n1cccc1 (stereo not given),-0.15
12,CCOC(=O)c1c(NC(=O)Nc2cccc(Cl)c2)sc2c1CCCC2,-0.86
13,CC(C)S(=O)(=O)c1cscc1N/C=C(/C#N)C(=O)C1CC1,0.29
14,COc1cccc(CC2C(=O)Nc3ccccc32)c1OC (stereo not given),-0.98
15,CCOc1cccc2c1N[C@@H](c1ccc(C(=O)O)cc1)[C@H]1CC=C[C@@H]21,11.8 (active)
16,CCC(C)NC(=O)C1=CC(c2cccs2)=NS(=O)(=O)N1C (stereo not given),-1.72
17,COc1ccc(N2CSC3=C(C#N)C(c4cccc(Br)c4)CC(=O)N3C2)cc1 (stereo not given),4.67 (active)
18,Cn1c(=O)c2c(c3ccccc31)OC(=O)CC2c1ccc(Br)cc1 (stereo not given),-0.71
19,CC(c1ccccc1)N1CSC2=C(C#N)C(c3ccc(Cl)cc3)CC(=O)N2C1 (stereo not given),1.37
20,CCOC(=O)N1CCC(c2cc(=O)n(-c3ccccc3)[nH]2)CC1,7.05 (active)
21,c1cc(CNCc2ccc3c(c2)OCO3)ccn1,-0.83
22,COCCOC(=O)C1=C(C)NC2=C(C(=O)C(C(=O)OC)C(C)C2)C1c1cccc(Br)c1 (stereo not given),-0.35
23,Cc1ccc(Cn2c(=O)c(C#N)cc3c(=O)n4ccccc4nc32)cc1,-2.86
24,COC(=O)c1ccc2snnc2c1,-0.98

row,Compound,z-score
1,CC1=C(C(=O)OCC2CCCO2)C(c2cccc(Cl)c2)C2=C(CC(c3cccs3)CC2=O)N1 (stereo not given),-0.95
2,Cc1nc2sccn2c(=O)c1S(=O)(=O)N1CCOCC1,-0.79
3,CCOc1ccc(OCCSc2nc3ccccc3n2CC(=O)O)cc1,-2.11
4,N#Cc1c(N)nc2c(c1-c1ccco1)CCCC2,19.4 (active)
5,Cc1ccc2nc(C3=C(O)CN(c4cc(Cl)ccc4C)C3=N)[nH]c2c1,-2.12
6,COc1ccc(C(=O)Oc2ccc3c(c2)oc(=O)c2ccccc23)cc1,-0.65
7,Cc1cc(C(=O)O)c2cc(Br)ccc2n1,-1.02
8,Cn1c(=O)c2c(-c3cccc(Br)c3)n(C(CO)(CO)CO)cc2n(C)c1=O,0.09
9,CCOc1ccc(-c2cc(O)cc3sc(=O)oc23)cc1,-1.8
10,Cc1nc2ccccc2nc1NO,1.05
11,O=C(O)c1cccc(N2C(=O)c3ccc4c5c(ccc(c35)C2=O)CC4)c1,8.86 (active)
12,COc1ccccc1-c1nnc(SCc2ccc(F)cc2)o1,1.82
13,COc1ccc(S(=O)(=O)N(C(=O)c2ccncc2)c2ccc3oc(=O)sc3c2)cc1OC,-3.46
14,CC(=O)Oc1cc2c(C(=O)N3CCN(c4ccccc4)CC3)c(C)oc2c2ccccc12,10.8 (active)
15,Cc1cc2c(c(=O)n1CC1CCCO1)C(c1cccc(Br)c1)C(C#N)=C(N)O2 (stereo not given),-0.22
16,O=C(OCC1CCCO1)c1c(-c2ccccc2)c(-c2ccccc2)n[nH]c1=O (stereo not given),-1.18
17,CCCCn1c(CCNC(=O)C(C)(C)C)nc2ccccc21,0.64
18,O=C1C2N=NN(Cc3cccc(F)c3)C2C(=O)N1c1ccccc1 (stereo not given),0.2
19,O=C(c1cccnc1)N(c1ccc2oc(=O)sc2c1)S(=O)(=O)c1ccccc1,-1.85
20,CCOC(=O)c1sc2nc3c(c(-c4ccco4)c2c1N)CCC3,-2.78
21,CSC1=C(C#N)C(c2ccccc2C)CC(=O)N1 (stereo not given),-0.39
22,COc1ccc(OCC(O)CN2CCC(C)CC2)cc1 (stereo not given),1.91
23,C=CCN(Cc1nc(-c2ccc(C)cc2)no1)S(=O)(=O)c1ccc(Br)cc1,-1.17
24,O=C(CSc1ncnc2nc[nH]c12)c1ccc(O)c(O)c1,2.58

row,Compound,z-score
1,Cc1n[nH]c(=O)c2nn(-c3ccccc3)c(C)c12,0.76
2,CCOC(=O)C1=C(C)NC2=C(C(=O)c3ccccc32)C1c1cccc(F)c1 (stereo not given),-1.68
3,CCOC(=O)N1CCC(C(N)=O)CC1,-0.86
4,CCC(C)N(CCNC(=O)Nc1cn(C)c(=O)c2ccccc12)Cc1ccco1 (stereo not given),12.3 (active)
5,N#Cc1c(-c2ccccc2)nc(SCCCCOc2ccc(Cl)cc2)[nH]c1=O,4.75 (active)
6,CCC12CN3CC(CC)(CN(C1)C3c1cccc(N)c1)C2=O (stereo not given),-0.44
7,Cc1ccccc1-c1noc(-c2ccc(F)cc2)n1,-0.49
8,O=C(Nc1ccc(F)cc1)N1CCC(n2c(=O)[nH]c3ccccc32)CC1,-3.87
9,CC(C)c1ccc(C2c3c([nH][nH]c3=O)CC(C)(O)C2C(=O)OCc2ccccc2)cc1 (stereo not given),-1.98
10,COc1cccc(OCC(O)Cn2c[n+](C)c3cc(C)c(C)cc32)c1 (stereo not given),0.54
11,O=C(c1cccnc1)N(c1cc2sc(=O)oc2c2ccccc12)S(=O)(=O)c1ccccc1,12.3 (active)
12,CC12CC3(C)CC(C)(C1)CC(C(=O)NC(C)(C)CO)(C2)C3,-1.12
13,O=C(O)C1C2CCC(O2)C1C(=O)N1CCN(c2ccccc2)CC1 (stereo not given),-0.45
14,CCCCN(Cc1ccco1)C(=O)Cn1ncc2c1-c1cc(C)ccc1OC2,-2.75
15,COC(=O)c1sc(=S)n(-c2ccc(Cl)cc2)c1C,-0.46
16,CC1CCCC(NC(=O)c2cc3c(s2)-c2ccccc2OC3)C1C (stereo not given),-0.62
17,CCOC(=O)N1CCN(c2c(NCCN3CCN(c4cccc(Cl)c4)CC3)c(=O)c2=O)CC1,-2.84
18,N=C1C(c2nc3ccccc3[nH]2)=C(O)CN1c1ccc(Oc2ccccc2)cc1,1.4
19,COc1cc(C2CC(=O)N3CN(c4ccc(Br)cc4)CSC3=C2C#N)ccc1O (stereo not given),0.91
20,Cc1cc(C)n(CCc2nc3c4ccccc4nc(SCC(=O)NCc4ccco4)n3n2)n1,-1.06
21,NC(=O)C1CCN(CC(O)COc2ccc(Cl)c(Cl)c2)CC1 (stereo not given),-0.09
22,CCOC(=O)N1CCN(S(=O)(=O)c2ccc(-n3cnnn3)cc2)CC1,-0.58
23,Cc1ccc(S(=O)(=O)c2nc(S(=O)(=O)c3ccccc3)sc2NCc2ccccn2)cc1,0.49
24,Fc1ccc(C(Nc2ccccc2)c2nnc(-c3ccccc3)o2)cc1 (stereo not given),0.64

row,Compound,z-score
1,COc1ccc2cc3c(N)nn(C(=O)Cn4c(=O)oc5ccccc54)c3nc2c1,-0.84
2,CCOC(=O)c1c(C)n(C)c2cc3c(cc12)OC(=O)C3(O)C(F)(F)F (stereo not given),-2.18
3,Cc1cccn2c(=O)c3cc(C(=O)NCc4cccs4)n(C)c3nc12,-2.17
4,C=CCN1C(=O)/C(=C/c2ccc(OC(=O)C34CC5CC(CC(C5)C3)C4)c(OC)c2)SC1=S,-2.28
5,C#CCSc1nc2c(c(=O)[nH]1)C(c1ccc(OCCCC)cc1)CC(=O)N2 (stereo not given),-1.04
6,CC1CCN(c2cc(NCC(=O)O)c3c4c(onc24)-c2ccccc2C3=O)CC1,13.8 (active)
7,Cn1c(=O)n(C)c2cc(S(=O)(=O)Nc3ccc(F)cc3)ccc21,-0.14
8,O=C(CSc1ccc(-c2cccs2)nn1)N1CCCc2ccccc21,-0.97
9,Cn1c(C(=O)N2CCC(C(=O)N3CCN(c4ccccc4)CC3)CC2)cc2sccc21,-0.7
10,CCOC(=O)N1CCN(CC(O)COc2ccc(OC(F)(F)F)cc2)CC1 (stereo not given),11.1 (active)
11,CN1CSC2=C(C#N)C(c3ccc(Br)cc3)CC(=O)N2C1 (stereo not given),1.4
12,Cc1nc(N)[nH]c(=O)c1Br,0.46
13,COc1ccc(N2C(=O)CSC2c2cc(Br)ccc2OC)cc1 (stereo not given),-0.41
14,COc1ccccc1-c1nc(SCC(=O)c2ccc(Br)cc2)n[nH]1,-0.98
15,CC1=C(C(N)=O)C(c2cccc(O)c2)n2nc(SCc3ccccc3F)nc2N1 (stereo not given),-0.38
16,COC(=O)c1ccc([C@@H]2Nc3ccc(F)cc3[C@@H]3C=CC[C@@H]32)cc1,-0.78
17,O=C(CSCc1cnn(-c2ccccc2)c1-n1cccc1)Nc1ccc2c(c1)OCCO2,-1.15
18,Cc1c(C)c2cc3c4c(oc3c(C)c2oc1=O)CCCC4,0.16
19,CNC(=O)c1c(NC(=O)c2cc(=O)c3ccccc3o2)sc2c1CCCC2,-0.57
20,COCCOC(=O)C1=C(C)Nc2nc3ccccc3n2C1c1cccc(F)c1 (stereo not given),-1.51
21,CCN(CC)c1nc2c(s1)C(=O)NCC(C)(C)C2,-0.63
22,Cc1ccc2oc(-c3cccc(N4C(=O)c5cccnc5C4=O)c3)nc2c1,16 (active)
23,COc1ccc(-n2cnc3cc(NCc4ccco4)ccc32)cc1,-1.6
